Results: ChEMBL document CHEMBL3988442, “University of Dundee, Small-Polar-MMV Screening Library” (2021)
About 960 (1.5%) of roughly 66,000 compounds showed an effect of 50% or more. This is one part of a sample in which strong results are shown more often than they occur.

Tested on: Trypanosoma brucei
Assay: Trypanosoma brucei 72 hour study
Format: functional, organism-based
Set-up: scale not given: in the data most compounds retested in dose-response had high values

## CC(=O)N1[C@H](CN(C)C)C[C@@H]2CN(C(=O)c3ccno3)CC[C@@H]21.O=C(O)C(F)(F)F
30.3 µM, […]
  Percent Effect: 5.246%

## Cc1nc(C)n(CC2CN(Cc3ccccc3OC(C)C)CCO2)n1 (stereo not given)
30.3 µM, […]
  Percent Effect: 101%

## Cc1nc(C)n(CC2CN(Cc3ccccc3C#N)CCO2)n1 (stereo not given)
30.3 µM, […]
  Percent Effect: 19.46%

## Cc1nc(C)n(CC2CN(Cc3cccc4ccccc34)CCO2)n1 (stereo not given)
30.3 µM, […]
  Percent Effect: 20.23%

## Cn1cc(CN2CCC[C@]3(C[C@@H](Oc4ncccc4F)CO3)C2)cn1.O=C(O)C(F)(F)F.O=C(O)C(F)(F)F
30.3 µM, […]
  Percent Effect: 0.8954%

## CNC(=O)[C@H]1C[C@@H]2CN(Cc3ccccc3)C[C@H]1O2.O=C(O)C(F)(F)F
30.3 µM, […]
  Percent Effect: 0.1079%

## CN1CCN(c2ncccn2)CC(C(=O)N(C)C)C1 (stereo not given)
30.3 µM, […]
  Percent Effect: -26.5%

## CN(C)Cc1nc2c(o1)CN(S(=O)(=O)c1cccs1)C2.O=C(O)C(F)(F)F
30.3 µM, […]
  Percent Effect: 5.819%

## CC(C)c1nc(CN2CCc3onc(-c4cccc(F)c4)c3C2)no1
30 µM, 30.03 µM
  Percent Effect: 51.01%

## CC(C)(C)c1nc(CN2CCc3onc(-c4cccc(F)c4)c3C2)no1
30 µM, 30.03 µM
  Percent Effect: 51.86%

## CC(C)Cc1nc(CN2CCc3onc(-c4cccc(F)c4)c3C2)no1
30 µM, 30.03 µM
  Percent Effect: 18.46%

## CC(C(=O)N(C)C)N1CCc2onc(-c3cccc(F)c3)c2C1 (stereo not given)
30 µM, 30.03 µM
  Percent Effect: -18.33%

## Cn1ncc(CN2CCc3onc(-c4cccc(F)c4)c3C2)c1C1CC1
30 µM, 30.03 µM
  Percent Effect: 32.05%

## Fc1cccc(-c2noc3c2CN(Cc2cncn2C2CC2)CC3)c1
30 µM, 30.03 µM
  Percent Effect: 24.68%

## Cn1cc(CNC2CC3(CCN(S(C)(=O)=O)CC3)c3ccccc32)cn1.O=C(O)C(F)(F)F (stereo not given)
30.3 µM, […]
  Percent Effect: -14.03%

## CC(C)c1nnc(N2C[C@@H]3CC[C@H](C2)N(CC2CCC2)C3)s1
30 µM, 30.03 µM
  Percent Effect: -2.589%

## CN(C)Cc1cnc(C2CCN(C(=O)c3ccccc3F)C2)[nH]1.Cl (stereo not given)
30.3 µM, […]
  Percent Effect: 3.217%

## O=C(Cn1ccc2sccc2c1=O)NCCCc1ccccc1
30 µM, 30.03 µM
  Percent Effect: -11.95%

## Cn1cccc1C(=O)N1CCC2(CC1)CC(N1CCOCC1)C2.O=C(O)C(F)(F)F
30.3 µM, […]
  Percent Effect: -54.57%

## CCNC(=O)NC1CCC(Oc2ccccc2C#N)CC1 (stereo not given)
30 µM, 30.03 µM
  Percent Effect: 74.2%

## CN(C)C1(C(=O)NC2CCC(Oc3ccccc3C#N)CC2)CCC1 (stereo not given)
30 µM, 30.03 µM
  Percent Effect: -17.82%

## CN(C)CCN(C)C(=O)NC1CCC(Oc2ccccc2C#N)CC1 (stereo not given)
30 µM, 30.03 µM
  Percent Effect: 7.047%

## CCOCc1ccc(CNc2cncc(-n3cccn3)n2)cc1
10 µM
  Percent Effect: -32.35%

## CC(NC(=O)C(C)(C)C)c1cc(O)nc(-c2cccnc2)n1 (stereo not given)
30.3 µM, […]
  Percent Effect: -7.147%

## CC(=O)NCC1CCN(C(=O)c2csc(-c3ccc(C)cc3C)n2)CC1
30 µM, 30.03 µM
  Percent Effect: 56.57%

## CC(=O)N1CCCN(C(=O)c2csc(-c3ccc(C)cc3C)n2)CC1
30 µM, 30.03 µM
  Percent Effect: 20.93%

## CC(=O)N1CCN(C(=O)c2csc(-c3ccc(C)cc3C)n2)CC1
10 µM
  Percent Effect: -21.97%

## CN(C)C1CCC2(CCN(Cc3nccn3C)CC2)c2ccccc21.O=C(O)C(F)(F)F.O=C(O)C(F)(F)F (stereo not given)
30.3 µM, […]
  Percent Effect: -42.21%

## CNCC(=O)N1CC(c2cc(Nc3ncccn3)nc(C)n2)C1.Cl
30 µM, 30.03 µM
  Percent Effect: -14.51%

## Cn1cnnc1C1CCCN(C(=O)c2cc(-c3ccccc3)on2)C1 (stereo not given)
30 µM, 30.03 µM
  Percent Effect: -25.06%

## CCN(CC)CCCNCc1cc2cccc(C)c2[nH]c1=O
30.3 µM, […]
  Percent Effect: -3.275%

## CCN(CC)CCCNCc1cc2cc(C)cc(C)c2[nH]c1=O
30.3 µM, […]
  Percent Effect: 66.62%

## CCN(CC)CCCNCc1cc2cc(C)ccc2[nH]c1=O
30.3 µM, […]
  Percent Effect: -2.792%

## Cc1cc(C(=O)NCCN2CCCCC2C)nn1C(C)(C)C (stereo not given)
30 µM, 30.03 µM
  Percent Effect: -37.93%

## Cl.O=C(Nc1cccc(CNCc2ccsc2)c1)C1CC1
10 µM
  Percent Effect: -60.42%

## COCc1cc(NCCCSc2nnc(C)s2)ncn1
30 µM, 30.03 µM
  Percent Effect: 0.4948%

## CNC(=O)CC1CC2(CCN(CC3CC3)CC2)Oc2ccccc21.O=C(O)C(F)(F)F (stereo not given)
30.3 µM, […]
  Percent Effect: -8.019%

## CO[C@H]1CNC[C@@H]1NC(=O)CCc1nc(-c2ccccc2)no1
30.3 µM, […]
  Percent Effect: 14.68%

## CCO[C@H]1COC[C@@H]1NC(=O)CCc1nc(-c2ccccc2)no1
30.3 µM, […]
  Percent Effect: -3.299%

## O=C(CCc1nc(-c2ccccc2)no1)N[C@H]1COC[C@@H]1N1CCCC1
30.3 µM, […]
  Percent Effect: 62.68%

## COCCN1C(=O)[C@H]2CC[C@@H]1CN(S(=O)(=O)c1ccc(OC)cc1)C2
30.3 µM, […]
  Percent Effect: -80.52%

## Cc1cc(NCCN2CCNC2=O)nc2cc3c(cc12)CCC3
30 µM, 30.03 µM
  Percent Effect: 101.3%

## COc1cc2nc(NCCN3CCNC3=O)cc(C)c2cc1OC
30 µM, 30.03 µM
  Percent Effect: 57.38%

## COc1cc(OC)c2nc(NCCN3CCNC3=O)cc(C)c2c1
30 µM, 30.03 µM
  Percent Effect: 22.56%

## COc1cc2nc(NCCNS(C)(=O)=O)cc(C)c2cc1OC
30 µM, 30.03 µM
  Percent Effect: 21.73%

## Cc1cc(NCCS(C)(=O)=O)nc2cc3c(cc12)CCC3
30 µM, 30.03 µM
  Percent Effect: 3.514%

## Cc1cc(NCCNS(C)(=O)=O)nc2cc3c(cc12)CCC3
30 µM, 30.03 µM
  Percent Effect: 12.23%

## Cc1cc(C(=O)N2CCn3cc(CN4CCOCC4)nc3C2)no1.O=C(O)C(F)(F)F
30.3 µM, […]
  Percent Effect: -304.6%

## CN1CC(=O)N(c2ccsc2)CC12CCN(C(=O)CC1CCCC1)C2.O=C(O)C(F)(F)F (stereo not given)
30 µM, 30.03 µM
  Percent Effect: 8.203%

## O=C(C[C@@H]1COC[C@H]2CN(C3CCCC3)C[C@@H]12)NCc1cccnc1.O=C(O)C(F)(F)F.O=C(O)C(F)(F)F
30.3 µM, […]
  Percent Effect: 5.505%

## Cc1noc(CN2CCC(Cc3ccc(F)cc3)CC2)n1
30.3 µM, […]
  Percent Effect: -2.984%

## CN(C)C(=O)N1C[C@@H]2CC[C@H](C1)N(Cc1nnc(C3CC3)o1)C2
30 µM, 30.03 µM
  Percent Effect: -29.28%

## Cc1cnccc1-c1cc(NCCO)nc2[nH]ccc12
30 µM, 30.03 µM
  Percent Effect: -32%

## CNc1cc(-c2ccc(COCCN)cc2)c2cc[nH]c2n1
30 µM, 30.03 µM
  Percent Effect: -16.28%

## CCCNCc1ccc(-c2cc(N)nc3[nH]ccc23)cc1
30.3 µM, […]
  Percent Effect: 58.31%

## CCCNCc1ccc(-c2ccnc3[nH]ccc23)cc1
30.3 µM, […]
  Percent Effect: 63.66%

## Nc1cc(-c2cc(O)cc(C(=O)O)c2)c2cc[nH]c2n1
30 µM, 30.03 µM
  Percent Effect: -9.984%

## CCNCCOc1ccc(-c2cc(N)nc3[nH]ccc23)cc1
30.3 µM, […]
  Percent Effect: 21.45%

## CC(C)N1CCC(c2nc3ccc(-c4ccnn4C)cn3n2)CC1.O=C(O)C(F)(F)F
30.3 µM, […]
  Percent Effect: -11.51%

## O=C(CC1CCCC1)N1CCC2(CCN2Cc2ccc(F)cc2)C1.O=C(O)C(F)(F)F (stereo not given)
30.3 µM, […]
  Percent Effect: -0.9298%
